Activity calls are given as the source filed them. Unless noted, the rule behind the calls is not given here.
What was measured:
[1] = system: Wnt5a (protein binding on small-molecule microarray); test: small molecules binding Wnt5a protein – biophysical, small-molecule microarray, 635/667 nm fluorescence, primary screen (AID 1142); conditions: 635 nm fluorescence, higher = more signal;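 note: fluorescence read at 667 nm with signal to noise per printed feature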
[2] = ATP-based viability of Huh7 replicon cells – cell-based, CellTiter-Glo luminescence, basal, 48 h, cytotoxicity control for HCV replication inhibitor project, primary screen (AID 1143); conditions: higher = more signal, called active from +8 up or from −8 down;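 note: Huh7 hepatoma cells carrying a hepatitis C replication reporter with no stimulus; test concentration not given here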
[3] = Pseudomonas biofilm growth suppression – PAO1 strain, BacTiter-Glo luminescence, LB-PBS, primary screen (AID 1144); conditions: P. aeruginosa PAO1 biofilm, 12 h, higher = more signal
[4] = basal CRE-LacZ reporter activity in PC12 – cell-based, unstimulated, primary screen (AID 1145); conditions: no forskolin, luminescence, 4.5 h, higher = more signal, called active from +8 up or from −8 down
[5] = forskolin-driven CRE-LacZ activity in PC12 – cell-based, CRE-LacZ reporter, forskolin-stimulated, primary screen (AID 1146); conditions: luminescence, 4.5 h, higher = more signal, called active from +8 up or from −8 down;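 note: PC12 cells with 6xCRE LacZ reporter stimulated by forskolin 10 µM; beta-galactosidase reporter signal reflecting CREB driven transcription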
[6] = molecular target: Streptavidin (Streptomyces avidinii) (UniProt P22629); test: compounds binding control protein streptavidin – biophysical, small-molecule microarray, 635/667 nm fluorescence, artefact control for SMM compound annotation, primary screen (AID 1147); conditions: higher = more signal;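 note: signal reflects streptavidin binding to arrayed compounds as a control protein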
[7] = probe aInhba binding on compound microarray – biochemical, small-molecule microarray, 635/667 nm fluorescence, primary screen (AID 1148); conditions: higher = more signal;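 note: score merges 667nm spot fluorescence with signal-to-noise for antibody binding to printed compounds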
Torsin-1A (Homo sapiens) [8] = molecular target: Torsin-1A (Homo sapiens) (UniProt O14656); test: TOR1A wild-type binding on microarray – cell lysate, small-molecule microarray, lysate, 635/667 nm, primary screen (AID 1149); conditions: COS7 hTOR1A-WT lysate, 635 nm fluorescence, higher = more signal
Torsin-1A (Homo sapiens) [9] = molecular target: Torsin-1A (Homo sapiens) (UniProt O14656); test: torsin A mutant lysate binding on microarrays – cell lysate, small-molecule microarray, COS7 lysate, 635/667 nm fluorescence, primary screen (AID 1150); conditions: COS7 hTOR1A mutant lysate, 635 nm fluorescence, higher = more signal;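 note: score pools 667 nm emission and signal to noise measuring lysate protein binding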
[10] = system: Sonic hedgehog protein (Shh); test: Sonic hedgehog microarray binding compounds – biochemical, small-molecule microarray, 635/667 nm fluorescence, primary screen (AID 1151); conditions: 635 nm fluorescence, higher = more signal;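 note: Shh protein binding to compounds spotted on small-molecule microarray slides; score combines spot fluorescence intensity with signal-to-noise across triplicate slides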

Torsin-1A (Homo sapiens), sequence (O14656 whole entry, looked up): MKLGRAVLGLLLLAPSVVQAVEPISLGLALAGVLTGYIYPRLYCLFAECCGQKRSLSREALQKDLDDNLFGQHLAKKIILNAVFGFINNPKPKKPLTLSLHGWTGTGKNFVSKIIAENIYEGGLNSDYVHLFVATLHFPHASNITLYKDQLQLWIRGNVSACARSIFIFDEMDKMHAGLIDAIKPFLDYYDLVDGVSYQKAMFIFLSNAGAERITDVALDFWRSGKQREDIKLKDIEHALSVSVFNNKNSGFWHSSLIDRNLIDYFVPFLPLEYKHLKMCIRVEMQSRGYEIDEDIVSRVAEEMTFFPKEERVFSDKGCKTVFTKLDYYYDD
Streptavidin (Streptomyces avidinii), sequence (P22629 whole entry, looked up): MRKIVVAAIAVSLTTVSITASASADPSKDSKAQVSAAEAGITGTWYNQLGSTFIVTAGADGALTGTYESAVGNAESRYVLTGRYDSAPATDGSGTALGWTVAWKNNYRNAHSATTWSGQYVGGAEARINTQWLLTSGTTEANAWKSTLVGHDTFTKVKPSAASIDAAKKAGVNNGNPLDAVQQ

Compound | composite z-score [1] | z-score [2] | z-score [3] | z-score [4] | z-score [5] | composite z-score [6] | composite z-score [7] | composite z-score (Torsin-1A (Homo sapiens) [8]) | composite z-score (Torsin-1A (Homo sapiens) [9]) | composite z-score [10]
C#CCCCON=C1C[C@@H](O)[C@@H](O)[C@@H]2[C@@H]3C(=O)N(c4ccc(F)cc4F)C(=O)[C@@H]3CC[C@@H]12 | 0.09 | -0.459 (inactive) | 0.589 (inactive) | -0.564 (inactive) | -0.392 (inactive) | -0.091 | -0.213 | 0.061 | 0.0576 | 0.351
CCOC(=O)[C@H](Cc1ccccc1)NC(=O)CCC1CC(OC(=O)NCc2cccc3ccccc23)CC2(CCCC(COC(=O)NCc3ccccc3)O2)O1 (stereo not given in full) | 0.0636 | -5.15 (inactive) | -1.29 (inactive) | -0.977 (inactive) | 2.01 (inactive) | 0.376 | -0.0259 | -0.347 | 0.0167 | 0.58
C[C@@H]1C=CCC(=O)OC[C@H]2O[C@@H](C=C[C@@H]2O)[C@H](C)C=CCC(=O)OC1 | 0.0051 | -1.05 (inactive) | -1.11 (inactive) | 0.344 (inactive) | -0.812 (inactive) | -0.224 | -0.206 | 2.73 | 1.98 | 2.16
C=C(C)C(=O)OCC1CN2[C@@H](CC[C@@H](C)[C@@H]2c2ccc(Br)cc2)C(=O)O1 (stereo not given in full) | 0.192 | -0.295 (inactive) | 1.34 (inactive) | 1.91 (inactive) | -0.0828 (inactive) | 0.33 | -0.0627 | -0.2 | 1.13 | 0.486
CC(CCN1CCCc2nc(C)c(C)cc21)=NOC(C)CN1CCCCc2nc(C)c(C)cc21 (stereo not given) | 0.277 | -0.466 (inactive) | -0.624 (inactive) | -0.31 (inactive) | 0.527 (inactive) | 0.666 | 0.0074 | -0.109 | 0.631 | 1.05
CCN1C(=O)[C@H]2[C@H]3[C@H](O)[C@H](O)CC(=NO[C@@H](C)c4cn([C@H](CO)Cc5ccccc5)nn4)[C@@H]3CC[C@H]2C1=O | 0.283 | -0.0863 (inactive) | 0.451 (inactive) | 0.727 (inactive) | 0.511 (inactive) | -0.138 | 0.0051 | 0.651 | 0.435 | 0.486
CC[C@@H](c1ccccc1)n1c(=O)n2n(c1=O)[C@H]1[C@H](O)[C@@H]3O[C@@H]3C(=O)[C@H]1CC2 | -0.0319 | -3.57 (inactive) | 0.206 (inactive) | -1.02 (inactive) | 2.92 (inactive) | 0.092 | -0.0762 | 0.0045 | -0.146 | 0.678
CO[C@H]1COC(=O)CC=C[C@@H](C)[C@H](OC)COC(=O)[C@@H]2CCCN2C(=O)CC=C[C@@H]1C | -0.0779 | 0.192 (inactive) | 0.474 (inactive) | 0.251 (inactive) | -0.759 (inactive) | -0.407 | -0.186 | 1.72 | 2.49 | 2.18
CO[C@@H]1COC(=O)[C@H](CCSC)NC(=O)CC=C[C@@H](C)COC(=O)CCC[C@H]1C | -0.277 | -2.75 (inactive) | -0.88 (inactive) | 0.341 (inactive) | 0.85 (inactive) | -1.47 | -0.255 | 4.03 | 4.08 | 2.27
CCOC(=O)[C@H](Cc1ccccc1)NC(=O)OC1CC(CCC2CC(CC)=NO2)OC2(CCCC(COC(=O)NCCC(C)C)O2)C1 (stereo not given in full) | 0.0453 | -0.24 (inactive) | 0.636 (inactive) | 0.105 (inactive) | 0.703 (inactive) | 0.851 | -0.154 | -0.182 | 0.225 | 0.135
CC(CCN1CCc2nc(-c3ccccc3)c(-c3ccccc3)cc2C1)=NOC[C@@H](O)[C@H]1O[C@@H]2OC(C)(C)O[C@@H]2[C@H]1O | 0.19 | -0.875 (inactive) | 0.306 (inactive) | 2.25 (inactive) | -0.311 (inactive) | 0.687 | -0.0589 | 0.648 | 0.587 | 1.09
COC(=O)CC=C[C@@H](C)[C@@H](C=NOCC[C@@H]1C=C[C@H](OC(C)=O)[C@@H](COC(C)=O)O1)OC | 0.38 | 0.309 (inactive) | 0.711 (inactive) | -0.557 (inactive) | 0.0921 (inactive) | -0.227 | 0.0565 | 0.563 | 0.359 | 0.19
C=CC[C@@H]1C=C[C@H](ON=C(C)CCN2CCc3nc(-c4ccccc4)c(-c4ccccc4)cc3C2)[C@@H](CO)O1 | 0.0399 | -0.648 (inactive) | -0.117 (inactive) | -0.0033 (inactive) | -1.03 (inactive) | 0.313 | -0.0719 | 0.593 | 0.415 | 1.12
CCC1=NOC(CCC2CC(OC(=O)NCc3cccc4c3OCO4)CC3(CCCC(COC(=O)NCCc4ccccc4OC)O3)O2)C1 (stereo not given) | 0.196 | -0.491 (inactive) | 0.249 (inactive) | 1.46 (inactive) | 0.214 (inactive) | 0.72 | -0.152 | -0.0106 | 0.778 | 0.157
COCCNC(=O)OCC1CCCC2(CC(OC(=O)NCc3ccc4c(c3)OCO4)CC(CCC(=O)N[C@@H](C)C(=O)OC)O2)O1 (stereo not given in full) | -0.0558 | -0.773 (inactive) | -0.0785 (inactive) | -0.0755 (inactive) | 0.468 (inactive) | 0.303 | -0.205 | 0.308 | 0.551 | 1.5
Cc1ccc(S(=O)(=O)N[C@H]2COC(=O)CC=C[C@H](C)[C@@H](NS(=O)(=O)c3ccc(C)cc3)COC(=O)CC=C[C@@H]2C)cc1 | -0.11 | -0.591 (inactive) | -0.681 (inactive) | -0.008 (inactive) | 0.556 (inactive) | 1.17 | -0.0645 | 0.649 | 0.741 | 0.483
CCC(=O)[C@@]1(O)C(=O)N2C(=C3C(=O)OCC[C@@H]31)N(Cc1ccccc1)C(C)=C(C(=O)OC)[C@H]2c1ccccc1 | -0.308 | 0.321 (inactive) | -1.51 (inactive) | 0.513 (inactive) | -0.205 (inactive) | 0.565 | 0.0633 | 0.578 | 0.224 | 0.438
Cc1ccc(S(=O)(=O)n2c3ccccc3c3nnc(C(=O)c4ccccc4)nc32)cc1 | 0.19 | -0.472 (inactive) | -0.673 (inactive) | 1.38 (inactive) | -1.15 (inactive) | -0.237 | 0.0998 | 0.0855 | -0.292 | 0.766
CCCCc1nc2c(c3c1C[C@H](C)OC3)CN(CCOc1ccccc1)CC2 | 0.0426 | -1.65 (inactive) | -2.34 (inactive) | 7.15 (inactive) | -1.03 (inactive) | 0.501 | -0.1 | 0.599 | -0.0271 | 1.32
CO[C@H]1COC(=O)CC=C[C@H](C)[C@@H](OC)COC(=O)[C@H](C)COC(=O)CC=C[C@@H]1C | -0.144 | -0.0417 (inactive) | -0.165 (inactive) | -0.93 (inactive) | -0.724 (inactive) | -0.127 | -0.208 | 1.1 | 1.01 | 1.93
COC(=O)[C@H](C)NC(=O)CCC1CC(OC(=O)NCc2ccc3c(c2)OCO3)CC2(CCCC(COC(=O)NCC(c3ccccc3)c3ccccc3)O2)O1 (stereo not given in full) | 0.6 | -4.67 (inactive) | -0.405 (inactive) | -0.437 (inactive) | 1.96 (inactive) | 0.693 | -0.0719 | 0.0104 | 0.947 | 1.97
CC(C)=CCCC(C)=CCON=C1C[C@@H](O)[C@@H](O)[C@@H]2[C@@H]3C(=O)N(C4CCCCC4)C(=O)[C@@H]3CC[C@@H]12 | 0.24 | -0.592 (inactive) | 0.233 (inactive) | 0.517 (inactive) | 0.13 (inactive) | -0.0037 | -0.0719 | 0.184 | 0.288 | 1.08
COc1ccc(O[C@H]2C=C[C@@H](c3ccccc3)O[C@@H]2CON=C(C)C)cc1 | -0.0515 | 0.361 (inactive) | -0.385 (inactive) | 0.113 (inactive) | 0.177 (inactive) | 0.446 | -0.004 | -0.0422 | -0.222 | -0.114
COc1cccc([C@H]2Oc3ccc(OC)cc3C(=NO[C@@H]3O[C@H](COC(C)=O)[C@@H](OC(C)=O)[C@H](OC(C)=O)[C@H]3OC(C)=O)[C@@H]2O)c1 | 0.186 | -0.202 (inactive) | 0.0537 (inactive) | 0.336 (inactive) | 0.38 (inactive) | -0.0198 | -0.163 | 0.29 | 0.461 | 0.149
CO[C@H]1COC(=O)CCC[C@@H](C)[C@H](OC)COC(=O)[C@@H]2CCCN2C(=O)CC=C[C@@H]1C | 0.236 | -0.717 (inactive) | 0.55 (inactive) | -0.385 (inactive) | -0.0072 (inactive) | -0.44 | -0.101 | 2.64 | 1.05 | 2.06
CCOC(=O)[C@H](Cc1ccccc1)NC(=O)CCC1CC(OC(=O)NCCc2ccc(F)cc2)CC2(CCCC(COC(=O)NCCc3ccc(Cl)cc3)O2)O1 (stereo not given in full) | 0.108 | -0.0147 (inactive) | -0.288 (inactive) | -0.526 (inactive) | 0.483 (inactive) | 0.391 | -0.0494 | 0.371 | 0.837 | 0.726
COc1cccc([C@H]2Oc3ccc(OC)cc3C(=NOC[C@@H](O)[C@H]3O[C@@H]4OC(C)(C)O[C@@H]4[C@H]3O)[C@@H]2O)c1 | 0.205 | -2.83 (inactive) | 1.12 (inactive) | 2.02 (inactive) | 0.0487 (inactive) | -0.311 | -0.105 | 0.0929 | 0.339 | 0.303
CCC=CCCC(OC(=O)c1ccc(Br)cc1)C1=CCCCC1=O (stereo not given) | -0.0451 | -1.29 (inactive) | 1.45 (inactive) | -0.158 (inactive) | 3.09 (inactive) | 0.148 | -0.195 | 1.08 | 1.87 | 1.46
C[C@H]1CC[C@H]2C(=O)O[C@H](COc3ccc(C(C)(C)C)cc3)CN2[C@@H]1c1ccc(Br)cc1 | -0.185 | -1.47 (inactive) | -0.239 (inactive) | 1.72 (inactive) | -0.466 (inactive) | 0.0762 | -0.0021 | 0.188 | 0.3 | 0.48

Source: PubChem BioAssay
